{"source": "PubChem BioAssay AID1992", "about": "(Sanford-Burnham Center for Chemical Genomics, 2009)", "note": "The campaign covered roughly 50,000 compounds. About 350 (0.7%) were called active. No stated cut-off is given here; in the data, active means inhibition above about 60%; inactive means the rest. Shown is part of a subset that was picked to be rich in actives.", "data": [{"target": "Dual specificity protein phosphatase 3 (Homo sapiens) (UniProt P51452)", "sequence (P51452 whole entry, looked up)": "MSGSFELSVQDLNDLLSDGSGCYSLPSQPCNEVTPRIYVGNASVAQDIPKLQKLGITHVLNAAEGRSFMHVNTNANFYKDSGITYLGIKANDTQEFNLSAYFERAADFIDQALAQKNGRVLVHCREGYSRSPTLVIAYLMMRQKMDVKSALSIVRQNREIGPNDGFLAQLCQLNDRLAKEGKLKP", "test": "VHR1 phosphatase inhibitors, primary screen, biochemical, colorimetric, HTS (AID 1992)", "details": "recombinant VHR phosphatase, colorimetric substrate read-out; at 20 µM; hits give high values", "values": [{"compound": "O=C1/C(=C/c2ccc(-c3ccc(Cl)cc3C(=O)O)o2)Sc2ccccc21", "inhibition": "15.2% (inactive)"}, {"compound": "COc1ccc(/C=N/NC(=O)C2CC2)c(OC)c1OC", "inhibition": "-32.4% (inactive)"}, {"compound": "Cc1cc(C)c(NS(=O)(=O)c2ccc3ccccc3c2)c(C)c1", "inhibition": "-0.6% (inactive)"}, {"compound": "N#C/C(=C\\c1cn(CC(=O)Nc2ccccc2)c2ccccc12)C(=O)Nc1ccc(F)cc1", "inhibition": "23.2% (inactive)"}, {"compound": "CCOC(=O)C1=C(O)CSC1=Nc1ccc(F)cc1", "inhibition": "104% (active)"}, {"compound": "COc1ccc(C(=O)Nc2ccc3oc(-c4cc(Cl)c(OC)c(Cl)c4)nc3c2)cc1OC", "inhibition": "45.4% (inactive)"}, {"compound": "Nc1nnc(SCC(=O)NCc2ccccc2)s1", "inhibition": "-7% (inactive)"}, {"compound": "CC1=C(C(=O)c2ccccc2)C(c2ccc([N+](=O)[O-])cc2)NC(=O)N1", "note": "(stereo not drawn)", "inhibition": "-1.5% (inactive)"}, {"compound": "COC(=O)Nc1ccc(S(=O)(=O)N2CCN(c3ccccc3OC)CC2)cc1", "inhibition": "-59.1% (inactive)"}, {"compound": "c1ccc(-c2nnc(SC3CCCC3)nc2-c2ccccc2)cc1", "inhibition": "-9.1% (inactive)"}, {"compound": "Fc1cnc(NN=Cc2cccs2)nc1N1CCOCC1", "inhibition": "-10.8% (inactive)"}, {"compound": "CC(C)c1ccc(C(=O)NC2CC2)cc1", "inhibition": "0% (inactive)"}, {"compound": "CCCOc1ccc(C(=O)Nc2ccc(N(CC)CC)cc2)cc1", "inhibition": "-10.9% (inactive)"}, {"compound": "CCOC(=O)c1c(NC(=O)Cc2ccc(Cl)cc2)sc(C(=O)Nc2cccc(OC)c2)c1C", "inhibition": "-1.7% (inactive)"}, {"compound": "C/C(=N/NC(=O)c1ccccc1C)c1ccc(NC(=O)C(F)(F)F)cc1", "inhibition": "-15.5% (inactive)"}, {"compound": "CC(C)(C)OC(=O)NC(Cc1c[nH]c2ccccc12)C(=O)N1CCOCC1", "note": "(stereo not drawn)", "inhibition": "4.4% (inactive)"}, {"compound": "O=C(Nc1cc(Cl)cc(Cl)c1)C1COc2ccccc2O1", "note": "(stereo not drawn)", "inhibition": "-3% (inactive)"}, {"compound": "CC(=O)Nc1ccc(S(=O)(=O)Nc2cccc(-c3nc4ccccc4[nH]3)c2)cc1", "inhibition": "-3% (inactive)"}, {"compound": "Cc1ccc(NC(=O)CC2Nc3cc(C)c(C)cc3NC2=O)cc1", "note": "(stereo not drawn)", "inhibition": "33.7% (inactive)"}, {"compound": "CC1=NN(c2ccc(S(N)(=O)=O)cc2)C(=O)/C1=C\\c1ccc(-c2ccc(C(=O)OC(C)C)cc2)o1", "inhibition": "-1.6% (inactive)"}, {"compound": "C=CCN1C(=O)/C(=C\\c2cc(OC)c(O)c([N+](=O)[O-])c2)C(=O)NC1=S", "inhibition": "3.8% (inactive)"}, {"compound": "O=C(NCc1ccccc1)c1ccc(CN2CCN(c3ccccc3)CC2)cc1", "inhibition": "5.6% (inactive)"}, {"compound": "Cc1c(C#N)sc2nc(-c3ccccc3)nc(/N=C/N(C)C)c12", "inhibition": "-22.8% (inactive)"}, {"compound": "Cc1ccc(S(=O)(=O)N(Cc2ccccc2)c2ccccc2C(=O)NC2CCCC2)cc1", "inhibition": "-20.6% (inactive)"}, {"compound": "CC1=NN(c2ccc(S(N)(=O)=O)cc2)C(=O)/C1=C\\c1ccc(-c2ccc(Cl)c(C(=O)O)c2)o1", "inhibition": "-1.9% (inactive)"}, {"compound": "COc1ccc(N2C(=O)C3C(C2=O)C2C=CC3C23CC3)cc1", "note": "(stereo not drawn)", "inhibition": "-13% (inactive)"}, {"compound": "O=C(Nc1cccc(Br)c1)C(=O)NC1CCCC1", "inhibition": "-18.7% (inactive)"}, {"compound": "COC(=O)C1=C(C)N=c2s/c(=C\\c3cc(OC)c(OC)cc3[N+](=O)[O-])c(=O)n2C1c1ccccc1", "note": "(stereo not drawn)", "inhibition": "-6% (inactive)"}, {"compound": "COc1ccccc1OCCOc1ccc(/C=N/n2cnnc2)cc1", "inhibition": "14.5% (inactive)"}, {"compound": "O=C1C=CC2=C3Oc4c(ccc5cc(O)ccc45)C(c4ccccc4C(=O)O)C3C=CC2=C1", "note": "(stereo not drawn)", "inhibition": "85.5% (active)"}, {"compound": "O=C(NCCCn1ccnc1)c1ccccc1[N+](=O)[O-]", "inhibition": "5.9% (inactive)"}, {"compound": "O=C(Nc1cccc(O)c1)c1cccnc1", "inhibition": "-14.8% (inactive)"}, {"compound": "CC(NC(=O)C1CC(=O)N(c2ccc(Br)cc2)C1)c1ccccc1", "note": "(stereo not drawn)", "inhibition": "16.1% (inactive)"}, {"compound": "O=C(c1nn2c(c1Cl)NC(c1ccc(F)cc1)CC2C(F)(F)F)N1CCN(Cc2ccccc2)CC1", "note": "(stereo not drawn)", "inhibition": "-2.9% (inactive)"}, {"compound": "CCOC(=O)c1ccc(NC(=O)/C(C#N)=C2\\NC(C)(C)Cc3ccccc32)cc1", "inhibition": "-14% (inactive)"}, {"compound": "O=C(O)CCC(=O)Nc1cc(Cl)cc(Cl)c1", "inhibition": "11.1% (inactive)"}, {"compound": "CCOC(=O)c1c(NC(=O)Cc2ccc(Cl)cc2)sc(C(=O)Nc2ccccc2OC)c1C", "inhibition": "103% (active)"}, {"compound": "CCN(C=NC1=NN(c2ccccc2)CC1)CC", "inhibition": "2.7% (inactive)"}, {"compound": "COc1ccc(OC)c(/C=C/C(=O)Nc2ccc(N(C)C)cc2)c1", "inhibition": "-29.5% (inactive)"}, {"compound": "COC(=O)c1cc(C(=O)Nc2ncccc2C)cc([N+](=O)[O-])c1", "inhibition": "7.6% (inactive)"}, {"compound": "CCOC(=O)CCCN1C(=O)/C(=C/c2ccccc2)SC1=S", "inhibition": "-3.8% (inactive)"}, {"compound": "Nc1nnc(CCC(=O)c2ccccc2)s1", "inhibition": "78.1% (active)"}, {"compound": "CCOc1ccc(N2C(=O)S/C(=C\\c3ccccc3OC)C2=O)cc1", "inhibition": "-12.5% (inactive)"}, {"compound": "O=[N+]([O-])c1ccc(OCC(O)Cn2cnc3ccccc32)cc1", "note": "(stereo not drawn)", "inhibition": "39% (inactive)"}, {"compound": "O=C(CSc1ccccc1C(=O)O)c1ccc(-c2ccccc2)cc1", "inhibition": "2.1% (inactive)"}, {"compound": "CCOC(=O)c1c(NC(=O)c2ccccc2C)sc(C(=O)Nc2ccccc2OC)c1C", "inhibition": "-2.4% (inactive)"}, {"compound": "O=C(CSc1nc2ccccc2c(=O)n1-c1ccccc1)Nc1ccccc1", "inhibition": "-19.9% (inactive)"}, {"compound": "Cc1nc2cc(S(N)(=O)=O)ccc2n1-c1ccccc1", "inhibition": "0.2% (inactive)"}, {"compound": "COc1ccc(C=O)c2c(O)cccc12", "inhibition": "2.1% (inactive)"}, {"compound": "COc1cc(/C=c2\\sc3nc4c(C)cc(C)cc4n3c2=O)cc(Br)c1O", "inhibition": "-5.5% (inactive)"}, {"compound": "COC(=O)c1ccc(/C=N/Nc2nncc(-c3ccccc3)n2)cc1", "inhibition": "-34% (inactive)"}, {"compound": "COc1ccc(C(=O)NC2CC(C)(C)NC(C)(C)C2)cc1OC", "inhibition": "-52.9% (inactive)"}, {"compound": "Oc1ccc(Br)cc1/C=N/Nc1ccccn1", "inhibition": "-11% (inactive)"}, {"compound": "Cc1cc(C=C2C(=O)NC(=S)NC2=O)c(C)n1-c1ccc(F)cc1", "inhibition": "0.6% (inactive)"}, {"compound": "CCOC(=O)c1c(NC(=O)c2cc(OC)c(OC)c(OC)c2)sc(C(N)=O)c1C", "inhibition": "1.3% (inactive)"}, {"compound": "Cc1ccc(C(=O)NCCNc2ccc([N+](=O)[O-])cc2Cl)cc1", "inhibition": "-20.4% (inactive)"}, {"compound": "Cc1cc(Br)cc(/C=N/NC(=O)c2cncc(Br)c2)c1O", "inhibition": "-16.6% (inactive)"}, {"compound": "CCOc1cc(/C=N/n2cnnc2)ccc1OCCOc1ccccc1C", "inhibition": "-20.4% (inactive)"}, {"compound": "Cc1ccc(C)c(NC(=O)CN(c2ccc(F)cc2)S(=O)(=O)c2ccccc2)c1", "inhibition": "-21.2% (inactive)"}, {"compound": "Cc1ccc(-c2ccc(C)cc2N)c(N)c1", "inhibition": "-3% (inactive)"}, {"compound": "CCN(CC)C(=O)CSc1nc(O)c(Cc2ccccc2)c(=O)n1-c1ccc(OC)cc1", "inhibition": "26.5% (inactive)"}, {"compound": "O=c1[nH]c(=O)n(-c2ccc(Cl)cc2)c(O)c1/C=C1/C=CC=N1", "inhibition": "37.9% (inactive)"}, {"compound": "Cc1cc(/C=C2/NC(=S)NC2=O)c(C)n1-c1ccc(N2CCOCC2)cc1", "inhibition": "61.6% (active)"}, {"compound": "CC1=NN(c2ccc(S(N)(=O)=O)cc2)C(=O)/C1=C\\c1ccc(-c2cc([N+](=O)[O-])ccc2C)o1", "inhibition": "77.1% (active)"}, {"compound": "Cc1ccc(-c2ccc(/C=C3\\Sc4ccccc4C3=O)o2)c([N+](=O)[O-])c1", "inhibition": "-37.5% (inactive)"}, {"compound": "C/C(=N\\NC(=O)c1cccc(Cl)c1)c1ccccc1O", "inhibition": "-3.8% (inactive)"}, {"compound": "CCOc1ccc(N2C(=O)NC(=O)/C(=C/c3ccc(-c4ccccc4[N+](=O)[O-])o3)C2=O)cc1", "inhibition": "19% (inactive)"}, {"compound": "CC(C)c1ccc(NC(=O)CN(c2ccc(Oc3ccccc3)cc2)S(C)(=O)=O)cc1", "inhibition": "-26.4% (inactive)"}, {"compound": "CCCCOc1ccc(/C=C2/C=C(c3ccccc3)OC2=O)cc1", "inhibition": "21.2% (inactive)"}, {"compound": "CN(C)/C=C(/Cl)C=C1C(=O)c2ccccc2C1=O", "inhibition": "-2.3% (inactive)"}, {"compound": "Cc1ccc2c(N)c(C(=O)c3ccccc3)sc2n1", "inhibition": "-19.7% (inactive)"}, {"compound": "CCOC(=O)C1=C(C)N=c2s/c(=C\\c3cc(OC)c(O)c(OC)c3)c(=O)n2C1c1ccccc1", "note": "(stereo not drawn)", "inhibition": "35.5% (inactive)"}, {"compound": "Cc1ncc(C[n+]2csc3ccccc32)c(N)n1", "inhibition": "23.5% (inactive)"}, {"compound": "O=C(O)CCN1C(=O)/C(=C/c2ccc(-c3cc(Cl)ccc3Cl)o2)SC1=S", "inhibition": "73% (active)"}, {"compound": "COc1ccc(C(=O)/C=C/Nc2cccc(Cl)c2Cl)cc1", "inhibition": "3.3% (inactive)"}, {"compound": "COc1ccc(Nc2ncnc3ccc(Br)cc23)cc1", "inhibition": "0.8% (inactive)"}, {"compound": "O=C(NCCN1CCOCC1)c1cc2nc(-c3ccc([N+](=O)[O-])cc3)cc(C(F)(F)F)n2n1", "inhibition": "-23.4% (inactive)"}, {"compound": "C/C(=C\\C(=O)c1ccc(Br)cc1)Nc1ccccc1F", "inhibition": "4.7% (inactive)"}, {"compound": "O=C1c2cccc3cc(Br)cc(c23)C(=O)N1Nc1ccccc1", "inhibition": "-21.6% (inactive)"}, {"compound": "CC1=C(C(=O)OCc2ccccc2)C(c2ccc(C(F)(F)F)cc2)CC(=O)N1", "note": "(stereo not drawn)", "inhibition": "8.1% (inactive)"}, {"compound": "O=C1S/C(=C/c2ccc(-c3ccc(Cl)cc3Cl)o2)C(=O)N1c1ccccc1", "inhibition": "-7.5% (inactive)"}, {"compound": "COc1ccc(/C=C2/C(C)=C(C#N)c3nc(N)c(C#N)c(C)c32)cc1OC", "inhibition": "24% (inactive)"}, {"compound": "CC(=O)c1nc2cc([N+](=O)[O-])ccc2n1Cc1ccccc1", "inhibition": "-31% (inactive)"}, {"compound": "Cc1ccc(C)c(OCc2nnc(NC(=O)c3ccccc3)s2)c1", "inhibition": "5.1% (inactive)"}, {"compound": "Cc1ccc(/C=N/c2nc3ccc(Br)cc3s2)c(O)c1", "inhibition": "-5% (inactive)"}, {"compound": "CCCCCOC(=O)CSc1nnc(-c2ccccc2Cl)o1", "inhibition": "-27.4% (inactive)"}, {"compound": "Cc1cc(OCC(=O)Nc2cccnc2)ccc1Cl", "inhibition": "-1.1% (inactive)"}, {"compound": "COC(=O)Cn1cc(/C=C2\\C(=O)NC(=O)N(c3cc(C)cc(C)c3)C2=O)c2ccccc21", "inhibition": "-5.9% (inactive)"}, {"compound": "COc1ccc(NC(=O)/C=C/c2cccc([N+](=O)[O-])c2)cc1", "inhibition": "-2.5% (inactive)"}, {"compound": "O=C(N/N=C/c1ccc(-c2cccc(Cl)c2)o1)c1cccnc1", "inhibition": "-17.2% (inactive)"}, {"compound": "C=CCc1ccccc1OCCOc1c(I)cc(/C=C2/SC(=S)N(C)C2=O)cc1OC", "inhibition": "-23.1% (inactive)"}, {"compound": "Cc1cc(C)c2nc3s/c(=C\\c4ccc(N(C)C)cc4)c(=O)n3c2c1", "inhibition": "-22.7% (inactive)"}, {"compound": "O=C1N/C(=N\\N=C\\c2ccccc2O)SC1Cc1cccc(C(F)(F)F)c1", "note": "(stereo not drawn)", "inhibition": "-19.6% (inactive)"}]}]}
